This is an account of results in PubChem BioAssay.

Activity calls are given as the source filed them.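 Rule for the calls, unless noted: active = visually confirmed hit in the image check and inhibition above 20%; inconclusive = visually confirmed hit but inhibition not above 20%; inactive = no visual hit in the image check.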

Assay [1] can be described thus: inhibitors of TNFa-induced NFkB p65 translocation, primary screen, imaging, HUVEC, MLSMR starter and 10KST1 sets (AID 438;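 active = inhibition above 20% together with a positive visual image hit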;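 note: compound added about 3h40 before a 20 min TNFalpha stimulation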;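 for inhibition: signal is the nuclear over cytoplasmic p65 intensity ratio per well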). The settings on record: HUVEC TNFa-induced p65 nuclear translocation; cell count: measured here: nuclei count (cytotoxicity indicator), at 2.08 µM; inhibition: at 2 µM, stronger effect = higher value, 0% TNFa-plus-vehicle, 100% no-TNFa wells.
A short description of assay [2]: reduction of polyQ htt aggregates in cells – imaging, exon1htt(103Q)mCFP cells, high-content imaging, primary screen (AID 483;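 active = visual image review flags a hit and inhibition of aggregation exceeds 20%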;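 note: compound exposure lasted 3 days before fixation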;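 for nuclei count: percent of the per-plate median nuclei count of sample wells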). To be noted: exon1htt(103Q)mCFP cell line, aggregate imaging, at 2 µM; inhibition of aggregation: stronger effect = higher value; nuclei count: measured here: cell count, toxicity.
Assay [3] is described as follows: endothelial E-selectin expression blockers – imaging, HUVEC, immunofluorescence, MLSMR starter and 10KST1 sets, primary screen (AID 487).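 For inhibition: signal is fraction of cell area covered by stained E-selectin grains.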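 For nuclei count: 100% = median nuclei count of all wells on the same plate.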 To be noted: HUVEC TNFalpha-induced E-selectin immunofluorescence imaging, at 2 µM; inhibition: stronger effect = higher value; nuclei count: measured here: cell number, toxicity.
The target of assay [4] is Voltage-gated potassium channel subunit beta-2 (Rattus norvegicus) (UniProt P62483). The experiment in a line: inhibitors of rat Kvbeta2 reductase activity – biochemical, NADPH fluorescence, primary screen (AID 622;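 active = fluorescence slope higher than the sample average by over 3 SD, cut at about -0.22 in these data, passing the limit was not always enough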;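 note: slope of raw intensity against log time taken from 70 to 1610 s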). The settings on record: recombinant KvBeta, 4-cyanobenzaldehyde reduction, at 10 µM, stronger effect = higher value.
Assay [5] shares this target. The experiment in a line: enhancers of rat Kvbeta2 NADPH turnover – biochemical, NADPH fluorescence, primary screen (AID 623;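 active = NADPH fluorescence slope more negative than the mean of all samples by about 3 SD, 99.7% confidence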;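 note: fluorescence intensity change per second fitted from 20 to 320 s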). To be noted: Recombinant KvBeta, NADPH fluorescence decrease slope, 10 min; at 10 µM; stronger effect = lower value.
Assay [6] deals with Alpha-2C adrenergic receptor (Homo sapiens) (UniProt P18825). Put plainly: compounds altering alpha2C-coupled GIRK flux – cell-based, HEK293 alpha2C/GIRK1/2, thallium flux, primary screen (AID 624;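 active = fluorescence slope after compound addition differing from the mean of all screened samples at 99.7% confidence, in either direction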;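 note: slope of fluorescence ratio to pre-addition baseline per second over 15 to 24 s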). To be noted: thallium flux BTC fluorescence, at 10 µM, actives lie on both sides.
The nature of assay [7]: blockers of RIG-like receptor reporter activation – cell-based, Sendai virus stimulus, luciferase, 10K MLSCN set, TLR/RLR signaling modifier project, primary screen (AID 602276;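 active = inhibition at or above 50% at 10 µM; inactive = inhibition below 50%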;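 note: firefly luciferase from ISG56 promoter only with Renilla not read in this screen; 0% = Sendai virus plus DMSO and 100% = medium plus DMSO without virus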). The settings on record: HEK293 RL24 IRF3 luciferase reporter, at 10 µM, stronger effect = higher value. (In a reporter assay the amount or activity of a reporter protein is the signal.)
Assay [8] in a line: TLR3 IRF3 reporter activation blockers – cell-based, poly I:C stimulus, luciferase, 10K MLSCN set, primary screen (AID 602277;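 active = inhibition of the reporter signal at or above 50%; inactive = inhibition below 50%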). To be noted: HEK293-TLR3 RL24 IRF3 luciferase reporter, at 10 µM, stronger effect = higher value.

Sequence of Voltage-gated potassium channel subunit beta-2 (Rattus norvegicus) (P62483 whole entry, looked up): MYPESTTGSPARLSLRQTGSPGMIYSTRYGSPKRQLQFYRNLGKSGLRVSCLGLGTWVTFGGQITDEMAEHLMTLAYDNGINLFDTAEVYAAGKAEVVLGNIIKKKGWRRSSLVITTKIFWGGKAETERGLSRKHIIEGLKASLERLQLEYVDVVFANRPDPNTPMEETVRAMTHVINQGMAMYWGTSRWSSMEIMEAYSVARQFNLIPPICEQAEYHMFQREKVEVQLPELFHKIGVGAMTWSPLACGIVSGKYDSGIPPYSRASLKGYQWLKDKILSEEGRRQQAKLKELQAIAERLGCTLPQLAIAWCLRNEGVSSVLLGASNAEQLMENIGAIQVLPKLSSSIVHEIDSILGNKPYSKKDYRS
Sequence of Alpha-2C adrenergic receptor (Homo sapiens) (P18825 whole entry, looked up): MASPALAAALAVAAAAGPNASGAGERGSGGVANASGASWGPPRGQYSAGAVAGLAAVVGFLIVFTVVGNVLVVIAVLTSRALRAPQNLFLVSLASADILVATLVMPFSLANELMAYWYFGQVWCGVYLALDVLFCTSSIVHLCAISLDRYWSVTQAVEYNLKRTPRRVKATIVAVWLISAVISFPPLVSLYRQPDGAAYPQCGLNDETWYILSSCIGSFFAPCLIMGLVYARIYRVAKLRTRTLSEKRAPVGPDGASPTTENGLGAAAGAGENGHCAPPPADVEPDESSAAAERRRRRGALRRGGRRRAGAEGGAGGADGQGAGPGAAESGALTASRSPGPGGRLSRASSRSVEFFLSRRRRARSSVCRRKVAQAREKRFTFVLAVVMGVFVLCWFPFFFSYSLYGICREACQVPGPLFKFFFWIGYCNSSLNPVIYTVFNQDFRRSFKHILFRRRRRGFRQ

For `CCOC(=O)N1CCC(Nc2nc3ccccc3n3cnnc23)CC1`, the cell count in assay [1] is 501. Further, the inhibition was -6.9% (inactive) in assay [1], -35.1% (inactive) in assay [3], 7.19% (inactive) in assay [7] and 18.1% (inactive) in assay [8]. Further, in assay [2], the inhibition of aggregation was -21.2% (inactive). In addition, the nuclei count in assay [2] came to 59.5%; in assay [3] it was 117%. The fluorescence slope in assay [4] was -0.581 (inactive). Moreover, the NADPH fluorescence slope in assay [5] is -8.8e-06 (inactive). In assay [6], the slope was 0.00645 (inactive).
Regarding `Cc1cc(C)n(-c2nc3sc4c(c3c3nnc(SCC(N)=O)n23)CC(C)(C)OC4)n1`, the cell count in assay [1] is 368. Also, the inhibition is 6.9% (inactive) in assay [1], -4.5% (inactive) in assay [3], 6.12% (inactive) in assay [7] and 10.9% (inactive) in assay [8]. Moreover, the inhibition of aggregation in assay [2] was -7.7% (inactive). For the same molecule, the nuclei count in assay [2] came out at 88.2%; in assay [3] it was 116%. The fluorescence slope in assay [4] is -0.318 (inactive). The NADPH fluorescence slope in assay [5] is 3.6e-06 (inactive). In assay [6], the slope is 0.00476 (inactive).
`CN(Cc1nc(-c2ccncc2)no1)S(=O)(=O)c1ccccc1`: the cell count in assay [1] was 560. Further, the inhibition was 0.6% (inactive) in assay [1], -18.6% (inactive) in assay [3], 12.9% (inactive) in assay [7] and 13.2% (inactive) in assay [8]. For the same molecule, the inhibition of aggregation in assay [2] was -16.9% (inactive). In addition, the nuclei count in assay [2] is 103%; in assay [3], 104%. The fluorescence slope in assay [4] is -0.654 (inactive). For the same molecule, in assay [5], the NADPH fluorescence slope is -4.4e-05 (inactive). Also, the slope in assay [6] is 0.00664 (inactive).
With `CC(C)[C@H](NC(=O)OC(C)(C)C)c1nnc(SCC(=O)Nc2ccc(Br)cc2)o1`, the cell count in assay [1] was found to be 402. Moreover, the inhibition is -6.7% (inactive) in assay [1], -13.2% (inactive) in assay [3], 2.98% (inactive) in assay [7] and 28.3% (inactive) in assay [8]. The inhibition of aggregation in assay [2] was 6.5% (inactive). For the same molecule, the nuclei count in assay [2] came out at 107%; in assay [3] it was 130%. Also, the fluorescence slope in assay [4] was -0.457 (inactive). Moreover, the NADPH fluorescence slope in assay [5] was 2.2e-05 (inactive). Besides, the slope in assay [6] is 0.00396 (inactive).
On to `CC1CCc2nn(CC(=O)NCCN3CCCCC3C)cc2C1` (stereo not given), for which the cell count in assay [1] was determined as 621. Moreover, the inhibition is 12% (inactive) in assay [1], -11.5% (inactive) in assay [3], 7.09% (inactive) in assay [7] and 33.8% (inactive) in assay [8]. The inhibition of aggregation in assay [2] was -27.1% (inactive). The figures for the nuclei count in assay [2] and in assay [3] were 106% and 108%, respectively. In addition, in assay [4], the fluorescence slope was -0.62 (inactive). Further, the NADPH fluorescence slope in assay [5] was 6.4e-06 (inactive). For the same molecule, the slope in assay [6] is 0.00605 (inactive).
Regarding `Cc1cc(NC(=O)Cc2cn3ccsc3n2)n(-c2ccccc2)n1`, the cell count in assay [1] turned out to be 823. The inhibition is -16.9% (inactive) in assay [1], -23.9% (inactive) in assay [3], 5.91% (inactive) in assay [7] and 5.15% (inactive) in assay [8]. Besides, the inhibition of aggregation in assay [2] was -16.8% (inactive). Further, the nuclei count in assay [2] is 104%; in assay [3] it was 106%. Further, the fluorescence slope in assay [4] was -0.308 (inactive). Also, the NADPH fluorescence slope in assay [5] is -1.7e-07 (inactive). Further, the slope in assay [6] was 0.00558 (inactive).
`Cc1ccc(C2=N/C(=C/N3CCOCC3)C(=O)O2)cc1`: the cell count in assay [1] was 302. Besides, the inhibition in assay [1] was 3.3% (inactive); in assay [3], 8.3% (inactive); in assay [7] it was -49.1% (inactive); in assay [8], -197% (inactive). The inhibition of aggregation in assay [2] was 14% (inactive). In addition, the nuclei count amounted to 96.4% in assay [2] and 98.9% in assay [3]. The fluorescence slope in assay [4] was -0.512 (inactive). In addition, the NADPH fluorescence slope in assay [5] is -2.4e-05 (inactive). Besides, in assay [6], the slope is 0.00711 (inactive).
On to `O=C(CSc1nccn1-c1cccc(Cl)c1)NC1CCCC1`, for which, in assay [1], the cell count stood at 256. Also, the inhibition in assay [1] is -9.5% (inactive); in assay [3] it was 39.3% (inactive); in assay [7], 14.4% (inactive); in assay [8] it was 29.2% (inactive). The inhibition of aggregation in assay [2] was -1.4% (inactive). Further, the nuclei count in assay [2] is 95.8%; in assay [3], 95.5%. Further, the fluorescence slope in assay [4] is -0.618 (inactive). Besides, the NADPH fluorescence slope in assay [5] is 3e-05 (inactive). Moreover, the slope in assay [6] is 0.00565 (inactive).
`O=C(c1cccs1)N1CCN=C1SCc1ccccc1`: in assay [1], the cell count amounted to 435. Moreover, the inhibition in assay [1] is 3.1% (inactive); in assay [3] it was -33.5% (inactive); in assay [7], 2.79% (inactive); in assay [8], -0.0227% (inactive). In addition, the inhibition of aggregation in assay [2] is 6.2% (inactive). Besides, the nuclei count was determined as 106% in assay [2] and 111% in assay [3]. Besides, the fluorescence slope in assay [4] is -0.445 (inactive). Besides, the NADPH fluorescence slope in assay [5] is -9.7e-05 (inactive). In assay [6], the slope is 0.00597 (inactive).
For the molecule `O=C(/C=C1\NC2(CCCC2)Cc2ccccc21)N1CCOCC1`, the cell count in assay [1] came out at 637. Moreover, the inhibition in assay [1] is -1.6% (inactive); in assay [3] it was -93.5% (inactive); in assay [7], 14.1% (inactive); in assay [8] it was 16.1% (inactive). Besides, the inhibition of aggregation in assay [2] was -19.3% (inactive). The nuclei count in assay [2] was 88.6%; in assay [3], 134%. For the same molecule, the fluorescence slope in assay [4] was -0.534 (inactive). Besides, in assay [5], the NADPH fluorescence slope was -4.8e-05 (inactive). Besides, in assay [6], the slope is 0.00501 (inactive).

The term inhibition denotes the change of the read-out against control, counted positive when it falls.
